Compound activity as filed in PubChem BioAssay.
Rows were chosen to be rich in hits. Some 2.5% of all compounds tested hit in one or more screens of this group.
SUMO Mot1 rescue: blocks SUMOylation pathway, rescuing yeast Mot1-301 growth; S. cerevisiae Mot1-301 growth rescue, ATP luminescence, 38.5C; percent above DMSO median, 100 means doubled; growth rescue, % at 18.8 µM; actives 1% (n = 320,000);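 active = every valid replicate shows activation above 250% relative to neutral control wells; inactive = the rest, any valid replicate at or below 250%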;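 note: OY570 slx delta 5 strain wells were the positive control but not used for scaling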
AI-2 QS mod: modulators of Vibrio harveyi AI-2 quorum sensing system; actives 0.4% (n = 300,000); activity change, % at 7.5 µM; Vibrio harveyi JMH597 AI-2 luminescence/OD600 ratio, 9 h; hits give low values; strain lacks LuxN and CqsS sensors; 0 = neutral-control median; in the data active = activity change below about -75%, passing the limit was not always enough;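 note: luminescence divided by OD600 gain over 9 h not by final OD600 alone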
Efflux pump inh: inhibitors of Candida antifungal efflux pumps expressed in yeast; S. cerevisiae Candida pump triplex, Nile Red efflux; inhibition, % at 10 µM; actives 0.44% (n = 330,000); AID 485275;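 active = plate passing quality check with inhibition over a set limit, or well fluorescence over plate mean plus 4 SD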;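 note: Nile Red retained in pooled yeast measured as flow cytometry median fluorescence; 0% = buffer negative control and 100% = Enniatin B positive control; higher means more Nile Red kept so more efflux inhibition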
ATG4B inhibitor: blocks human ATG4B protease cleavage of LC3 substrate; actives 0.51% (n = 340,000); ATG4B cleavage of LC3-PLA2, NBD-HPC fluorescence, 1 h; inhibition, % at 8.33 µM; in the data active = inhibition above about 40%
Target sequence (Q9Y4P1 whole entry, looked up): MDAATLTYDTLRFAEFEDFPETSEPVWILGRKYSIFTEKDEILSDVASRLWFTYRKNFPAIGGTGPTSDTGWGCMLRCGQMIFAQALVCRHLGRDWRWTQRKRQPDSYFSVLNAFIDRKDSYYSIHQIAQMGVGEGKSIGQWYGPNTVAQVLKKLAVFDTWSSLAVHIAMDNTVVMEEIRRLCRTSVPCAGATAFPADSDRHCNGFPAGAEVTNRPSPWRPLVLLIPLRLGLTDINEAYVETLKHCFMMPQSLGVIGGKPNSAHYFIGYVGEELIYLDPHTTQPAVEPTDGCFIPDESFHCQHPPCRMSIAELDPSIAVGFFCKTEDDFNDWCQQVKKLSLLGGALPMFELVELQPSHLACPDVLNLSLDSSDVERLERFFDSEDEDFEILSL
V-ATPase pH: yeast V-ATPase proton transport regulation by pHLuorin; S. cerevisiae, pHLuorin cytosolic pH fluorescence; response, % at 10 µM; actives 0.37% (n = 350,000); in the data active = response mostly above about 7.3%, no sharp cut-off; inactive = mostly below about 5.4%; note: actives read high
Active calls of the source: *; u = inconclusive; x = not tested or not shown.

SMILES	SUMO Mot1 rescue	AI-2 QS mod	Efflux pump inh	ATG4B inhibitor	V-ATPase pH
O=C(NCCc1ccccc1)C(=O)NCC1CCCN1S(=O)(=O)c1cccs1 (stereo not given)	355.1*	24.1	0.1	-7.8	-4.3
Cc1[nH]nc2c1C(c1ccc(OC(=O)c3ccco3)cc1)C(C#N)=C(N)O2 (stereo not given)	-4.8	25.5	-0.1	54.2*	4.0
COc1ccc(/C=C2\N=C(c3ccccc3Cl)NC2=O)cc1	x	15.8	x	-1.7	1.8
COc1ccc(C)cc1NC(=S)N1CC(C)OC(C)C1 (stereo not given)	35.9	24.1	0.1	-2.6	14.8*
COc1ccc(S(=O)(=O)NCc2nc3nc(C)cc(C)n3n2)cc1OC	-3.9	23.6	0.1	-0.6	3.9
Cc1cc(NC(c2ccc(Cl)cc2)c2ccc3cccnc3c2O)no1 (stereo not given)	40.8	-93.1*	0.0	-5.6	-0.8
CS(=O)(=O)N1CCC(C(=O)N2CCN(c3ccccc3F)CC2)CC1	309.5*	-4.8	-0.1	-2.6	-3.9
CC(=O)Nc1ccccc1OCC(O)CS(=O)(=O)c1ccc(C(F)(F)F)cn1 (stereo not given)	7.3	17.4	0.0	-0.1	-6.0
Cc1ccc(-n2c(Cc3cccn3C)nnc2SCC(=O)N2CCN(c3ccccc3)CC2)cc1	-14.6	9.0	0.5	12.8	20.3*
C(=N\Nc1nc(N2CCOCC2)nc(N2CCOCC2)n1)/c1ccco1	5.7	39.5	0.0	x	x
CC(C(=O)O)n1nc(-c2ccccc2)c2ccccc21 (stereo not given)	10.0	15.6	-0.1	0.6	-4.4
Cc1nn(-c2ccccc2)c(N)c1C(O)(C(F)(F)F)C(F)(F)F	23.2	16.7	2.2	-12.4	1.6
COc1cc([N+](=O)[O-])cc2cc(C(=O)N3CCCC3)c(=O)oc12	-14.6	43.6	0.0	3.4	-1.5
Nc1ccccc1C(=O)N1CCC(O)(c2ccc(Cl)cc2)CC1	324.7*	21.1	0.0	0.2	-5.2
O=C1Nc2ccc(Br)cc2C12NNc1ccccc1O2 (stereo not given)	308.7*	3.4	0.9	3.6	-1.8
Cc1ccccc1OC(C)C(=O)Nc1ccc(S(=O)(=O)Nc2nccs2)cc1 (stereo not given)	143.7	8.9	0.0	7.7	5.5
CC1=C(C(=O)OC(C)C)C(c2cn(-c3ccccc3)nc2-c2cccs2)NC(=O)N1 (stereo not given)	28.1	-4.8	0.1	-6.1	15.7*
Cc1cccc(C(=O)NNC(=O)c2cc3cc4ccccc4nc3s2)c1	-2.1	13.0	0.1	-0.5	-4.4
O=[N+]([O-])c1cc(F)c2cccnc2c1O	-8.7	u	0.2	-3.4	4.0
O=S(=O)(c1ccccc1)N1CCCCC1CCc1ccccc1 (stereo not given)	x	x	x	3.3	3.1
C/C(=N\Nc1ccc(Cl)cc1)c1c(O)cc(C)oc1=O	331.6*	30.0	-0.1	14.2	-1.3
COc1ccc(CCNC(=O)C2CCN(C(=O)c3ccc([N+](=O)[O-])cc3)CC2)cc1	314.1*	6.3	0.2	-14.0	-0.8
Cc1noc(C)c1COc1ccc(C(=O)N2CCN(S(=O)(=O)c3ccc(F)cc3)CC2)cc1	x	x	x	-10.4	0.8
O=C(NCCc1ccccc1)C1CCN(c2ncccn2)CC1	8.6	16.6	-0.1	3.6	14.1*
COC(=O)Nc1ccc(Oc2ccccc2)cc1	278.1*	5.5	0.6	16.9	1.8
SMILES	SUMO Mot1 rescue	AI-2 QS mod	Efflux pump inh	ATG4B inhibitor	V-ATPase pH
CCN(C(=O)COC(=O)CCOc1cc(C)ccc1C)c1c(N)n(Cc2ccccc2)c(=O)[nH]c1=O	x	x	x	-37.1	-1.9
COc1cc(C(=O)COC(=O)CNC(=O)C2CCCCC2)cc(OC)c1OC	269.5*	23.2	0.0	4.5	-59.7
CC1OC(CC(=O)O)CC2=C1C(=O)c1c(O)cccc1C2=O (stereo not given)	x	x	x	8.0	116.6*
O=C1N/C(=C\c2nc3ccccc3s2)c2ccccc21	353.6*	19.7	-0.1	x	x
CC1CCC(C(=O)NC(C(=O)NCc2ccccn2)C(C)C)CC1 (stereo not given)	343.6*	-2.7	0.0	-3.4	0.9
CCOc1ccc(S(=O)(=O)N2CCN(Cc3ccc4c(c3)OCO4)CC2)cc1Cl	386.1*	7.6	0.0	4.8	-0.1
CCc1ccc(CN2CCN(S(=O)(=O)Cc3ccccc3)CC2)cc1	8.5	20.1	0.0	-0.8	-0.8
COc1ccc(CC(=O)Oc2ccc(C(C)C)cc2)cc1S(=O)(=O)N1CCOCC1	-3.6	4.3	0.1	-2.2	24.7*
